Experimental data taken from PubChem BioAssay (NCATS).
Values without a mark were called inactive. Records with an inconclusive call do not appear. Entries that show only a call come without a potency. Calls of active or inactive are those of the source. The call rests on the fitted dose curve; in most records, active means well fitted curve in the direction sought with a large enough effect; inconclusive means small, poorly fitted or top-dose-only effect, or another doubt; inactive means no such curve, though single readings can be large; an effect the other way counts as inactive or inconclusive.

Assays:
[1] = target: Phospholipid hydroperoxide glutathione peroxidase GPX4 (Homo sapiens) (UniProt P36969); experiment: Primary qHTS Assay for Inhibitors of Recombinant Selenoprotein Glutathione Peroxidase 4 (GPX4) (AID 1845192); further: nearly all actives have a fitted effect of over 65% in size; further: potency means the concentration at half of the fitted maximal effect; on activity change, negative = inhibition: series mostly up to about 50 µM
Chain of Phospholipid hydroperoxide glutathione peroxidase GPX4 (Homo sapiens) (P36969 whole entry, looked up): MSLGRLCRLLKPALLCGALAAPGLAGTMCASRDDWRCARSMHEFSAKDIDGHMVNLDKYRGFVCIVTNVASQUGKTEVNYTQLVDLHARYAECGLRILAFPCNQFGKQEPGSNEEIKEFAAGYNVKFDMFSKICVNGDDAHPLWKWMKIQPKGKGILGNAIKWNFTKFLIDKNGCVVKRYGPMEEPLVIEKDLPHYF
Method in brief: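 qHTS, GR-coupled: GPX4 200 nM + cpd 30 min RT → GSH 1 mM, NADPH 0.5 mM, GR 100 nM → CHP 0.5 mM start; fluor 340/450 at t0 and t15 min; no-enzyme wells as control.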

[2] = target: Luciferin 4-monooxygenase (Photinus pyralis) (UniProt P08659); experiment: Primary firefly luciferase (FLuc) qHTS assay for identification of artifact compounds. (AID 1845220); further: nearly all actives have a fitted effect of over 60% in size; on activity change, negative = inhibition: series mostly up to about 54 µM
Method in brief: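 In this counter-screen for luciferase artifacts, test compounds met substrate (10 uM each luciferin and ATP) before 10 nM enzyme started the reaction. Light output was measured 5 min later.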

[3] = Primary fluorescence-based thiol-reactive (MSTI) qHTS assay for identification of artifact compounds. (AID 1845221); further: nearly all actives have a fitted effect of over 65% in size; further: potency means the concentration at half of the fitted maximal effect;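 on activity change, negative = thiol reactive: series mostly up to about 54 µM; thiol-reactive compounds lower the probe fluorescence signal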
Method in brief: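 One-hour, room-temperature, dark incubation of compound with 4 uM MSTI in PBS (pH 7.4, 2% DMSO) precedes a fluorescence read at 525 nm excitation, 598 nm emission; Hill-equation fitting yields concentration-response values.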

[4] = test system: Nanoluciferase (engineered Oplophorus gracilirostris luciferase); experiment: Primary Nanoluciferase (NLuc) qHTS assay for identification of artifact compounds. (AID 1845222);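 further: NLuc secreted into diluted conditioned medium of S16 cells; series mostly up to about 54 µM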
Method in brief: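 Using secreted nanoluciferase in S16 culture medium (0.22 um filtered, 1:55 dilution), compounds were preincubated 15 min at RT. Signal was generated with Nano-Glo reagent (1:100) over 5 min.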

[5] = Primary redox qHTS assay for identification of artifact compounds. (AID 1845223)
Method in brief: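 Redox-cycling detection via DTT (250 uM final) oxidation coupled to Amplex Red (25 uM)/HRP (250 mU/mL) in HBSS. 15 min preincubation plus 30 min after DTT, room temperature. Ex/Em 525/598 nm; 4-parameter Hill fit against DMSO and 10 uM DA3003.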

Nc1ncnc2c1nc(N)n2[C@@H]1O[C@H](CO)[C@@H](O)[C@H]1O
Potency [1]: inactive | Potency [2]: inactive | Potency [3]: inactive | Potency [4]: inactive | Potency [5]: inactive

N#C[C@@H]1CCCN1C(=O)CNC12CC3CC(CC(O)(C3)C1)C2
Potency [1]: inactive | Potency [2]: inactive | Potency [3]: inactive | Potency [4]: inactive | Potency [5]: inactive

Cc1ccc(Cc2c(C)nc3nc(SCC(=O)NCCN4CCNCC4)nn3c2C)cc1
Potency [1]: inactive | Potency [2]: inactive | Potency [3]: inactive | Potency [4]: inactive | Potency [5]: inactive

C[C@@H]1COCCN1c1cc(C2(S(C)(=O)=O)CC2)nc(-c2cccc3[nH]ccc23)n1
Potency [1]: 18 µM (active) | Potency [2]: inactive | Potency [3]: inactive | Potency [4]: inactive | Potency [5]: inactive

O=C(Nc1ccc(S(=O)(=O)Nc2nccs2)cc1)C(c1ccccc1)c1ccccc1
Potency [1]: inactive | Potency [2]: inactive | Potency [3]: inactive | Potency [4]: inactive | Potency [5]: inactive

C=C1C(=O)OC2C1C(O)CC1(C)C(O)CCC(C=O)C21 (stereo not given)
Potency [1]: inactive | Potency [2]: inactive | Potency [3]: inactive | Potency [4]: inactive | Potency [5]: inactive

O=C(O)c1cc2cccc([N+](=O)[O-])c2[nH]1
Potency [1]: inactive | Potency [2]: inactive | Potency [3]: 21.2 µM (active) | Potency [4]: inactive | Potency [5]: inactive

C[C@@H]([C@@H](O)c1ccc(O)cc1)N1CCC(O)(c2ccccc2)CC1
Potency [1]: inactive | Potency [2]: inactive | Potency [3]: inactive | Potency [4]: inactive | Potency [5]: inactive

CC(CCC1(O)OC2CC3C4CCC5CC(O[C@@H]6O[C@H](CO)[C@@H](O)[C@H](O)[C@H]6O[C@@H]6O[C@@H](C)[C@H](O)[C@@H](O)[C@H]6O)C(O)CC5(C)C4CCC3(C)C2C1C)CO[C@@H]1O[C@H](CO)[C@@H](O)[C@H](O)[C@H]1O (stereo not given in full)
Potency [1]: inactive | activity change, negative = inhibition [2]: -2.32% [at 11.6 µM] | activity change, negative = thiol reactive [3]: 141% [at 11.5 µM] | activity, negative = inhibition [4]: 2.24% [at 11.6 µM] | redox activity (% of DA3003) [5]: 15.2% [at 11.5 µM]

COC1CC(OC2CCC3(C)C(=CCC4C3C(OC(C)=O)C(OC(=O)/C=C/c3ccccc3)C3(C)C(C(C)O)CCC43O)C2)OC(C)C1OC1CC(OC)C(OC2OC(C)C(OC3OC(CO)C(O)C(O)C3O)C(OC)C2O)C(C)O1 (stereo not given)
activity change, negative = inhibition [1]: 0.674% [at 9.73 µM] | activity change, negative = inhibition [2]: 0.278% [at 11.6 µM] | activity change, negative = thiol reactive [3]: 40.8% [at 11.5 µM] | activity, negative = inhibition [4]: 3.09% [at 11.6 µM] | redox activity (% of DA3003) [5]: -2.26% [at 11.5 µM]

CC1CC[C@]2(C(=O)O)CC[C@]3(C(=O)O)C(=CCC4[C@@]5(C)CC[C@H](O[C@@H]6O[C@H](CO)[C@@H](O)[C@H](O)[C@H]6O)C(C)(C)C5CC[C@]43C)C2C1C (stereo not given in full)
Potency [1]: inactive | Potency [2]: inactive | Potency [3]: inactive | Potency [4]: inactive | Potency [5]: inactive

O=C(O)CC1CCC(c2ccc(-c3ccc4nc(C(=O)NCc5ccc(OC(F)(F)F)cc5)cn4c3)cc2)CC1 (stereo not given)
Potency [1]: inactive | Potency [2]: inactive | Potency [3]: inactive | Potency [4]: inactive | Potency [5]: inactive

O=C(O)/C=C/c1ccc(O)c(O[C@@H]2O[C@H](CO)[C@@H](O)[C@H](O)[C@H]2O)c1
Potency [1]: inactive | Potency [2]: inactive | Potency [3]: 4.65 µM (active) | Potency [4]: inactive | Potency [5]: inactive

CN(C)c1nc(NC2CCC(NC(=O)c3ccc(F)c(F)c3)CC2)nc2ccccc12 (stereo not given)
Potency [1]: inactive | Potency [2]: inactive | Potency [3]: inactive | Potency [4]: inactive | Potency [5]: inactive

CC(C)c1c2cc(-c3ccnc(NC4CCC(NC5CCOCC5)CC4)n3)ccc2nn1C (stereo not given)
Potency [1]: 9.04 µM (active) | Potency [2]: inactive | Potency [3]: inactive | Potency [4]: inactive | Potency [5]: inactive

O=C1OCc2cc3cccc(O[C@@H]4O[C@H](CO)[C@@H](O)[C@H](O)[C@H]4O)c3c(O)c21
Potency [1]: inactive | Potency [2]: inactive | Potency [3]: 1.65 µM (active) | Potency [4]: inactive | Potency [5]: inactive

C=C(C(=O)O)[C@@H]1CC[C@@]2(C)CC[C@H](O)[C@@]2(C(C)=O)C1
Potency [1]: inactive | Potency [2]: inactive | Potency [3]: 11.9 µM (active) | Potency [4]: inactive | Potency [5]: inactive

C/C1=C\CC[C@]2(C)O[C@@H]2[C@H](O)[C@H](C(C)C)[C@H](OC(=O)/C=C/c2ccccc2)C1
Potency [1]: inactive | Potency [2]: inactive | Potency [3]: inactive | Potency [4]: inactive | Potency [5]: inactive

C[C@@H]1CC[C@]2(C(=O)O[C@@H]3O[C@H](CO)[C@@H](O)[C@H](O)[C@H]3O)CC[C@]3(C)C(=CCC4[C@@]5(C)C[C@@H](O)[C@H](O)[C@](C)(C(=O)O)C5CC[C@]43C)[C@@H]2[C@]1(C)O (stereo not given in full)
Potency [1]: inactive | Potency [2]: inactive | Potency [3]: inactive | Potency [4]: inactive | Potency [5]: inactive
